# Test results from PubChem BioAssay AID2732 (Emory University Molecular Libraries Screening Center, 2010).
# The whole screen tested about 220,000 compounds, of which about 8,200 (3.7%) were called active. The full list was thinned out, with actives kept by preference. A number with no mark means an inactive call.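 How the source made its calls: active means compounds that reduced the stress-induced luciferase reporter signal by more than about 70% of percent inhibition (limit read from the data); inactive means the rest.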
# Assay: blockers of ER-stress CHOP reporter expression – cell-based, unfolded protein response, luciferase reporter, primary screen (AID 2732);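 further: 0% = tunicamycin plus vehicle and 100% = wells without tunicamycin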
# Conditions: CHO-K1 CHOP-promoter luciferase, tunicamycin-induced, 15-18 h; at 10 µM; hits give high values
row,Structure (SMILES),inhibition
1,O=C(O)/C=C/c1ccc2c(c1)OCCO2,-23.6%
2,CCOC(=O)c1c(CC(C)C)csc1/N=C/C1=C(O)CCCC1=O,24.8%
3,O=C(CSc1nc2ccccc2o1)N/N=C/c1ccccc1C(=O)O,-2.6%
4,O=C(CCc1ccccc1)NNc1ccc(F)cc1,4.92%
5,CC(C)c1nc(N2CCOCC2)c(C#N)c2c1COC(C)(C)C2,60.3%
6,Cc1ccc(S(=O)(=O)N2CCN(Cc3cccc(C)c3O)CC2)cc1,83% (active)
7,Cc1cc(C(=O)OCC(=O)Nc2nccs2)c2ccccc2n1,23.3%
8,Cc1ccc(C(=O)OC2CCCN(C)C2)cc1 (stereo not given),7.84%
9,CCCN(CCC)S(=O)(=O)c1ccc(C(=O)NNC(=O)c2cc(OC)c(OC)c(OC)c2)cc1,2.06%
10,COc1ccc(C2c3ccc(O)cc3Oc3ncn(CCCO)c(=N)c32)cc1OC (stereo not given),11.6%
11,O=C(Nc1cccc(-c2nc3ccccc3[nH]2)c1)c1ccc(C(=O)Nc2cccc(-c3nc4ccccc4[nH]3)c2)cc1,-38.4%
12,Cc1cc(=O)[nH]c(N/N=C/c2ccc3c(c2)OCCO3)n1,-1.69%
13,Cc1nc(N)sc1N=Nc1c(C)n(C)n(-c2ccccc2)c1=O,4.59%
14,COC(=O)c1sc(C(F)(F)F)c(-c2ccccc2)c1S(=O)(=O)N(C)C,21.3%
15,COc1ccc(-c2noc(-c3cccc(OC)c3OC)n2)cc1OC,19%
16,CN(C)C(=O)c1nc2ccc(Cl)cn2c1CNCc1cccc(OC(F)(F)F)c1,-1.69%
17,Cc1ccc(COc2ccc(C(=O)NN)cc2)cc1,0.74%
18,O=C(c1cc(-c2ccc(O)cc2)on1)N1CCCc2ccccc21,40.4%
19,COC(=O)CN1C(C)=Nc2ccc(Br)cc2C1c1ccccc1 (stereo not given),-10.6%
20,Cc1cccc(NC(=O)c2ccc([N+](=O)[O-])o2)c1,-27%
21,O=C(COc1ccc(Cl)cc1)N1CCN(c2cccc(C(F)(F)F)c2)CC1,86.3% (active)
22,CCC(=O)c1ccc(OCC(O)CN2CCN(c3cccc(C(F)(F)F)c3)CC2)cc1 (stereo not given),84.2% (active)
23,CCN(CC)S(=O)(=O)c1ccc2nc(COC(=O)c3n[nH]c4ccccc34)[nH]c2c1,104% (active)

row,Structure (SMILES),inhibition
1,O=[N+]([O-])c1ccc2c(c1)C(O)n1nc(-c3ccccc3)nc1S2 (stereo not given),37.2%
2,Cc1ccc(NC(=O)C(C)c2cccc(C(=O)c3ccccc3)c2)cc1 (stereo not given),19.2%
3,CC(C)c1nc(SCC(=O)NC(=O)NC(C)(C)C)n[nH]1,18.7%
4,Cc1cc(C(=O)Nc2ccccc2N2CCOCC2)c2ccccc2n1,26.9%
5,CC#CC[N+](C)(C)CCCCCC,-9.84%
6,CC(C)Cc1nnc(NC(=O)CCC(=O)Nc2ccc3cn[nH]c3c2)s1,-20.9%
7,FC(F)(F)c1nnc2ccc(N3CCN(c4ccccc4)CC3)nn12,49.9%
8,NC(=O)NC(=O)CSc1nc2cc([N+](=O)[O-])ccc2n1-c1cccc(C(F)(F)F)c1,76.3% (active)
9,C=CC[n+]1c(-c2ccc(C)cc2)csc1NNC(=O)Nc1ccccc1,75.9% (active)
10,O=c1c2ccccc2c(-c2ccccc2)nn1-c1ccccn1,38.6%
11,CC1C(=O)NC(=O)C1c1ccccc1 (stereo not given),8.56%
12,C=CCC1(C#N)C(=S)NC(C)=C(C(=O)OCC)C1c1ccccc1 (stereo not given),8.99%
13,CC1=NN(C(=O)Cc2ccc(C)cc2)C(O)(c2cccnc2)C1 (stereo not given),73.8% (active)
14,O=c1oc(-c2ccccc2NS(=O)(=O)c2ccc(Cl)cc2)nc2ccccc12,21%
15,Cc1cc(-c2nc(C)c(-c3nnc(SCC(=O)Nc4ccccc4)n3C)s2)no1,5.16%
16,O=S(=O)(c1ccc(Br)cc1)c1nc(-c2ccccc2)oc1NCc1cccnc1,72.4% (active)
17,Cc1cc2nnc(SCC(=O)N3CCN(c4ccccc4)CC3)n2c(N)n1,23.7%
18,C/C(=N\NC(=S)Nc1ccc(C)cc1)c1cc2ccccc2o1,-20.3%
19,O=C(C[n+]1ccc2c(c1)nnn2-c1ccccc1)c1ccc(Cl)cc1,34.6%
20,O=C(Nc1ccc(Cl)cc1)OCc1cc(-c2ccccc2)on1,89.7% (active)
21,C/C(=N\NC(=O)c1cc2c(s1)CCC(C)C2)c1cccnc1 (stereo not given),6.64%
22,O=C(NCc1cccnc1)C(=O)Nc1nc(-c2ccccc2)cs1,16.9%
